{
  "source": "PubChem BioAssay AID2284133",
  "about": "(EPA ToxCast)",
  "note": "Activity calls are given as the source filed them. Rule for the calls: active = hit-call score of the fitted dose curve at least 0.9, where 1 is the maximum; inactive = score below 0.9.",
  "data": [
    {"molecular_target": "human MARK1 CAMK Kinase, MARK1 (gene 4139) (UniProt Q9P0L2)", "sequence (Q9P0L2 whole entry, looked up)": "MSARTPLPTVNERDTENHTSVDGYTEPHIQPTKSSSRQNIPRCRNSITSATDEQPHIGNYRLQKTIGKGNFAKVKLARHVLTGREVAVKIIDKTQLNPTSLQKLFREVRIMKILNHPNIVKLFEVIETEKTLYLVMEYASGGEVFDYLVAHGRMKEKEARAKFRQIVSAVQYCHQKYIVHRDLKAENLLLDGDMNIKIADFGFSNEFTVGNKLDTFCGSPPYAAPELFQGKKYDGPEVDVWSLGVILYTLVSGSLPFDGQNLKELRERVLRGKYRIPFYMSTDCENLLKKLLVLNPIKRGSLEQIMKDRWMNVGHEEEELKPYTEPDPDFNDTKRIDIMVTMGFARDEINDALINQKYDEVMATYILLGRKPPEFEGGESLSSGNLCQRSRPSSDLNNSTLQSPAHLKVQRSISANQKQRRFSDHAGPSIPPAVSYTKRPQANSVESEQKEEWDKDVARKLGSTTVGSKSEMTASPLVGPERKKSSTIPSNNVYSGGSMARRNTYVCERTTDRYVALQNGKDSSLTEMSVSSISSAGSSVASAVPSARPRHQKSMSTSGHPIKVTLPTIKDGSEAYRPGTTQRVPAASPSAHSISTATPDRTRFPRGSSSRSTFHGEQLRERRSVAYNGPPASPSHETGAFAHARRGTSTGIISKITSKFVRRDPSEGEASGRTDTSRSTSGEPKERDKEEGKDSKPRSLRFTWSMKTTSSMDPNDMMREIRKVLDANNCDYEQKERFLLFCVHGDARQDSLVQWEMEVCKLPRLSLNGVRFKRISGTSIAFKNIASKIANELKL", "assay": "ERF_FR_ENZ_hMARK1: Eurofins (ERF) Enzymatic Radiometric [Km ATP] KinaseProfiler LeadHunter Assay for human MARK1 CAMK Kinase", "procedure": "ERF_FR_ENZ_hMARK1 is a biochemical, single-readout assay that uses extracted gene-proteins in a cell-free assay. Measurements were taken 0.5 hour after chemical dosing in a 96-well plate. See MARK1 Human CAMK Kinase Enzymatic LANCE Assay [Km ATP], Cerep.ERF_FR_ENZ_hMARK1 is an assay component calculated from the ERF_FR_ENZ_hMARK1 assay. It is designed to measure enzyme activity using a type of enzyme reporter as detected by fluorescence intensity with LANCE technology.Data from the assay component ERF_FR_ENZ_hMARK1 was analyzed at the assay endpoint, ERF_FR_ENZ_hMARK1, in the positive analysis fitting direction relative to DMSO as the negative control and baseline of activity. Using a type of enzyme reporter, loss-of-signal activity can be used to understand changes in enzymatic activity as they relate to gene MARK1. To generalize the intended target to other relatable targets, this assay endpoint is annotated to the kinase intended target family, where the subfamily is serine/threonine kinase.\n[…] is incubated with 50 mM Na-b-glycerophosphate pH 7.5, 0.1 mM EGTA, 30 uM […], 10 mM MgAcetate and [gamma-33P]-ATP (specific activity and concentration as required). The reaction is initiated by the […] addition of the Mg/ATP mix. After incubation for 40 minutes at room temperature, the reaction is stopped by the addition of phosphoric acid to a concentration of 0.5%. […]", "values": [
      {"molecule": "O=C(/C=C/c1ccc(O)cc1)CC(=O)/C=C/c1ccc(O)cc1", "outcome": "inactive"}
    ]}
  ]
}
